The nature of experiment [1]: qHTS of pediatric cancer cell lines to identify multiple opportunities for drug repurposing: Primary screen for control Hh wild type fibroblast cells (AID 1347106).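 Further: series mostly up to about 46 µM; a drop in luminescence marks cytotoxicity and a rise apparent proliferation; nearly all actives have a fitted effect of over 55% in size.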 The method, boiled down: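 Viability after 48 h compound treatment at 37C, 500-1,000 cells/well, read as ATP luminescence with CellTiter-Glo. Primary screens used 11-point (MIPE, 0.78 nM-46 µM) or 8-point (NPC, 0.59 nM-46 µM) final concentrations; follow-up screens used 11-point dilutions.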
On the technique in general: Quantitative high-throughput screening tests each substance at several concentrations.

Experiment [2] is described as follows: qHTS of pediatric cancer cell lines to identify multiple opportunities for drug repurposing: Primary screen for Rh30 cells (AID 1347107). Further: nearly all actives have a fitted effect of over 75% in size. Further: potency means the concentration at half of the fitted maximal effect. The method, boiled down: (§1)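 Cells (500-1,000/well) rested 5 h, then received compounds for 48 h; metabolically active cells were measured by CellTiter-Glo luminescence. Final concentrations spanned up to 46 µM (MIPE, 11-point) or 0.59 nM-46 µM (NPC, 8-point) in primary screens, 11-point in follow-ups.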

Experiment [3] is described as follows: qHTS of pediatric cancer cell lines to identify multiple opportunities for drug repurposing: Primary screen for Rh41 cells (AID 1347108). Further: nearly all actives have a fitted effect of over 70% in size. Further: potency means the concentration at half of the fitted maximal effect. In a few lines: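 Viability was measured as metabolically active cells after 48 hours of treatment, read by CellTiter-Glo luminescence. Compounds were tested at multiple final concentrations, giving concentration-response curves.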

Experiment [4] is described as follows: qHTS of pediatric cancer cell lines to identify multiple opportunities for drug repurposing: Confirmatory screen for NB1643 cells (AID 1347109). Further: nearly all actives have a fitted effect of over 45% in size. Further: potency means the concentration at half of the fitted maximal effect. The method, boiled down:
as §1

A short description of experiment [5]: qHTS of pediatric cancer cell lines to identify multiple opportunities for drug repurposing: Confirmatory screen for A673 cells (AID 1347110).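 Further: cells exposed to compound for 48 h before the viability read; nearly all actives have a fitted effect of over 65% in size.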 Further: potency means the concentration at half of the fitted maximal effect. The method, boiled down:
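A673 cells at 500-1,000 cells/well were dosed 5 h after plating, in dilution series up to 46 uM final; primary runs used 8 or 11 points and confirmatory runs used 11 points. Viability was read by CellTiter-Glo luminescence after 48 h, against DMSO and 2.3 uM bortezomib controls.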

The nature of experiment [6]: qHTS of pediatric cancer cell lines to identify multiple opportunities for drug repurposing: Confirmatory screen for SK-N-MC cells (AID 1347111).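 Further: potency means the concentration at half of the fitted maximal effect; cells exposed to compound for 48 h before the readout; nearly all actives have a fitted effect of over 70% in size.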 In a few lines:
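Seed 500-1,000 cells/well; rest 5 h at 37 degrees C. Pin-transfer compounds, 11-point titration. Incubate 48 h. Add CellTiter-Glo, 15 min RT, read luminescence.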

Experiment [7] is described as follows: qHTS of pediatric cancer cell lines to identify multiple opportunities for drug repurposing: Confirmatory screen for BT-12 cells (AID 1347112). Further: potency means the concentration at half of the fitted maximal effect; nearly all actives have a fitted effect of over 55% in size. The method, boiled down: as §1
The nature of experiment [8]: qHTS of pediatric cancer cell lines to identify multiple opportunities for drug repurposing: Confirmatory screen for LAN-5 cells (AID 1347113). Further: nearly all actives have a fitted effect of over 65% in size. Further: potency means the concentration at half of the fitted maximal effect. The method, boiled down: as §1
A short description of experiment [9]: qHTS of pediatric cancer cell lines to identify multiple opportunities for drug repurposing: Confirmatory screen for DAOY cells (AID 1347114). Further: potency means the concentration at half of the fitted maximal effect; nearly all actives have a fitted effect of over 65% in size. The method, boiled down: (§2)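 Viability measured as metabolically active cells via CellTiter-Glo luminescence following 48 hours of compound exposure, 11-point dilutions in confirmatory testing. 500-1,000 cells/well plated 5 hours before dosing; controls were DMSO and 2.3 µM bortezomib.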

Experiment [10] is described as follows: qHTS of pediatric cancer cell lines to identify multiple opportunities for drug repurposing: Confirmatory screen for NB-EBc1 cells (AID 1347115).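 Further: cells exposed to compound for 48 h before the viability read; nearly all actives have a fitted effect of over 45% in size.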 Further: potency means the concentration at half of the fitted maximal effect. In a few lines: as §1
Experiment [11] is described as follows: qHTS of pediatric cancer cell lines to identify multiple opportunities for drug repurposing: Confirmatory screen for SJ-GBM2 cells (AID 1347116). Further: nearly all actives have a fitted effect of over 60% in size. Further: potency means the concentration at half of the fitted maximal effect. The method, boiled down: as §2
Experiment [12] is described as follows: qHTS of pediatric cancer cell lines to identify multiple opportunities for drug repurposing: Confirmatory screen for BT-37 cells (AID 1347117). Further: nearly all actives have a fitted effect of over 55% in size. Further: potency means the concentration at half of the fitted maximal effect. The method, boiled down: as §1
Experiment [13] is described as follows: qHTS of pediatric cancer cell lines to identify multiple opportunities for drug repurposing: Confirmatory screen for TC32 cells (AID 1347118).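 Further: potency means the concentration at half of the fitted maximal effect; cells exposed to compound for 48 h before the read; nearly all actives have a fitted effect of over 65% in size.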 The method, boiled down: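 TC32 cells, 500-1,000/well in growth medium, compound-treated 48 h at 37 °C; viability from CellTiter-Glo luminescence. Primary screen: MIPE 11-point (0.78 nM–46 µM final), NPC 8-point (0.59 nM–46 µM final); confirmatory at 11-point dilutions.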

A short description of experiment [14]: qHTS of pediatric cancer cell lines to identify multiple opportunities for drug repurposing: Confirmatory screen for control Hh wild type fibroblast cells (AID 1347121). Further: nearly all actives have a fitted effect of over 70% in size. Further: potency means the concentration at half of the fitted maximal effect. The method, boiled down: as §1
Experiment [15] can be described thus: qHTS of pediatric cancer cell lines to identify multiple opportunities for drug repurposing: Confirmatory screen for U-2 OS cells (AID 1347122). Further: nearly all actives have a fitted effect of over 65% in size. Further: potency means the concentration at half of the fitted maximal effect. In a few lines:
as §1

A short description of experiment [16]: qHTS of pediatric cancer cell lines to identify multiple opportunities for drug repurposing: Confirmatory screen for Rh41 cells (AID 1347123).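 Further: potency means the concentration at half of the fitted maximal effect; 48 h compound exposure; nearly all actives have a fitted effect of over 60% in size.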 The method, boiled down: as §1
A short description of experiment [17]: qHTS of pediatric cancer cell lines to identify multiple opportunities for drug repurposing: Confirmatory screen for Rh18 cells (AID 1347125). Further: nearly all actives have a fitted effect of over 55% in size. Further: potency means the concentration at half of the fitted maximal effect. The method, boiled down: as §1
The nature of experiment [18]: qHTS of pediatric cancer cell lines to identify multiple opportunities for drug repurposing: Confirmatory screen for Rh30 cells (AID 1347126). Further: nearly all actives have a fitted effect of over 55% in size. The method, boiled down:
as §1

Experiment [19] in a line: qHTS of pediatric cancer cell lines to identify multiple opportunities for drug repurposing: Confirmatory screen for RD cells (AID 1347124). In a few lines:
as §1

Inconclusive results are not listed. Activity calls are given as the source filed them. The call rests on the fitted dose curve; in most records, active means well fitted curve in the direction sought with a large enough effect; inconclusive means small, poorly fitted or top-dose-only effect, or another doubt; inactive means no such curve, though single readings can be large; an effect the other way counts as inactive or inconclusive.

As to `O=C(CCN1CCN2CCCC2C1)N1c2ccccc2Sc2ccc(Cl)cc21` (stereo unspecified), the Potency entry in experiment [1], in experiment [2] and in experiment [3] was “inactive” throughout.
For the compound `CCOC(=O)c1ccc(N)cc1`, the Potency result in experiment [1], in experiment [2] and in experiment [3] was “inactive” in each case.
For `CC(C)Nc1cccnc1N1CCN(C(=O)c2cc3cc(NS(C)(=O)=O)ccc3[nH]2)CC1`, the Potency entry in experiment [1], in [2] and in experiment [3] was “inactive” each time.
In the case of `COc1ccc(C(=O)c2ccccc2O)c(O)c1`, the Potency entry in experiment [1], in [2] and in experiment [3] was “inactive” throughout.
In the case of `CCN1/C(=C/C=C/c2sc3ccccc3[n+]2CC)Sc2ccccc21`, the Potency was 3.26 µM (active) in experiment [2]; 1.64 µM (active) in [3]; 1.31 µM (active) in experiment [4]; 0.456 µM (active) in [5]; 0.827 µM (active) in [6]; 1.17 µM (active) in experiment [7]. Moreover, the Potency in experiment [8] is 0.737 µM (active); in experiment [9], 0.362 µM (active); in [10], 2.61 µM (active); in experiment [11], 2.04 µM (active); in [12], 0.827 µM (active); in [13] it was 1.04 µM (active). The Potency in experiment [14] was 0.465 µM (active); in experiment [15], 0.811 µM (active); in experiment [16] it was 0.512 µM (active); in experiment [17], 5.22 µM (active). The Potency entry in experiment [18] was “inactive”.
With `CCOC(=O)c1c(N)sc2c1CCN(Cc1ccccc1)C2`, the Potency result in [1], in [2] and in experiment [3] was “inactive” each time.
`Cl/C(=C\n1cncn1)c1ccc(Cl)cc1Cl`: the Potency result in [1], in experiment [2] and in experiment [3] was “inactive” each time.
For `CCN(CC)CCOc1ccc2c(c1)C(=O)c1cc(OCCN(CC)CC)ccc1-2`, the Potency result in experiment [1], in [2], in experiment [14], in experiment [15] and in experiment [19] was “inactive” in each case. Besides, the Potency in experiment [4] was 18.5 µM (active); in experiment [6], 7.37 µM (active); in [8], 11.7 µM (active); in experiment [12], 20.8 µM (active); in experiment [13], 9.27 µM (active); in experiment [16], 23.3 µM (active).
In the case of `CC(C)Cn1cnc2c1c(=O)n(C)c(=O)n2C`, the Potency entry in experiment [1], in [2] and in experiment [3] was “inactive” each time.
Consider `CCCCCCCCCCCCCC[N+](C)(C)Cc1ccccc1`, for which, in experiment [3], the Potency was 18.8 µM (active).
As to `CCC(C(=O)OCCOCCN(CC)CC)c1ccccc1` (stereo unspecified), the Potency entry in experiment [1], in experiment [2] and in experiment [3] was “inactive” each time.
Consider `C=C1c2cccc(O)c2C(O)=C2C(=O)[C@]3(O)C(O)=C(C(N)=O)C(=O)[C@@H](N(C)C)[C@@H]3[C@@H](O)[C@H]12`, for which the Potency result in experiment [1], in [2] and in [3] was “inactive” each time.
As for `Clc1cccc(C(c2ccc3nc[nH]c3c2)n2ccnc2)c1` (stereo unspecified), the Potency entry in experiment [1], in experiment [2] and in experiment [3] was “inactive” throughout.
On to `C#C[C@]1(O)CC[C@H]2[C@@H]3CCC4=CC(=O)CC[C@@H]4[C@H]3CC[C@@]21CC`, for which the Potency entry in experiment [1], in experiment [2] and in experiment [3] was “inactive” in each case.
`O=C(O)C1(C(=O)O)CCC1.[NH2-].[NH2-].[Pt+2]`: the Potency entry in [1], in experiment [2] and in experiment [3] was “inactive” throughout.
With `Cc1ccc(O)c([C@H](CCN(C(C)C)C(C)C)c2ccccc2)c1`, the Potency entry in experiment [1], in experiment [2] and in [3] was “inactive” in each case.
Consider `CC(C)(C)NC[C@H](O)COc1nsnc1N1CCOCC1`, for which the Potency entry in [1], in experiment [2] and in [3] was “inactive” each time.
With `CN1CCN(C2=Nc3ccccc3Sc3ccc(Cl)cc32)CC1`, the Potency result in experiment [1], in experiment [2] and in experiment [3] was “inactive” in each case.
For `O=C(CCCN1CC=C(n2c(=O)[nH]c3ccccc32)CC1)c1ccc(F)cc1`, the Potency entry in experiment [4], in [5], in experiment [8], in [10], in experiment [11] and in experiment [12] was “inactive” each time. The Potency result in experiment [14], in experiment [19], in experiment [17] and in [18] was “inactive” in each case. Moreover, in experiment [16], the Potency was 18.5 µM (active).
With `Cc1c(-c2ccccc2)oc2c(C(=O)OCCN3CCCCC3)cccc2c1=O`, the Potency entry in experiment [1], in [2] and in [3] was “inactive” in each case.
As to `CCOC(=O)Nc1ccc2c(c1)N(C(=O)CCN1CCOCC1)c1ccccc1S2`, the Potency entry in [1], in experiment [2] and in experiment [3] was “inactive” throughout.
In the case of `O=C1OC(CN2CCOCC2)CN1/N=C/c1ccc([N+](=O)[O-])o1` (stereo unspecified), the Potency result in [1], in [2] and in experiment [3] was “inactive” each time.
Take `CCN1CCN(C(=O)N[C@@H](C(=O)N[C@@H]2C(=O)N3C(C(=O)O)=C(CSc4nnnn4C)CS[C@H]23)c2ccc(O)cc2)C(=O)C1=O`: the Potency result in experiment [1], in [2] and in experiment [3] was “inactive” each time.
Regarding `CN(Cc1ccc(C(C)(C)C)cc1)Cc1cccc2ccccc12`, the Potency result in experiment [1], in [2] and in [3] was “inactive” each time.
For `CCCCCCCCCCCCOCCOCCOCCOCCOCCOCCOCCOCCOCCO`, the Potency result in experiment [1], in experiment [2], in experiment [4], in [11], in [12] and in experiment [19] was “inactive” throughout. The Potency result in experiment [17] and in [18] was “inactive” in each case. Moreover, the Potency in experiment [9] and in experiment [15] was 14.7 µM (active) in each case.
On to `NCc1ccccc1Sc1ccccc1CO`, for which the Potency result in [1], in [2] and in experiment [3] was “inactive” throughout.
In the case of `CCC(Cc1c(I)cc(I)c(N)c1I)C(=O)O` (stereo unspecified), the Potency entry in [1], in experiment [2] and in experiment [3] was “inactive” throughout.

For the origin of these results see PubChem BioAssay (NCATS).
